A selection: hits, their analogues and other compounds. The true share with any hit is near 3.4%.
Cardio protect: myocardial damage modulation in H9c2 cells. H9c2 cardiomyocytes, H2O2 injury protection, ATPLite, 2 h. protection from H2O2 cell death, % at 20 µM. 0.63% of 360,000 active. AID 588492;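 active = compounds giving at least 50% protection of heart cells from peroxide-induced death in the single-dose screen, raw or plate-pattern-corrected value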;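 also: 0% = DMSO wells with peroxide and 100% = DMSO wells without peroxide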
Gli-Sufu antag: Gli-Sufu pathway antagonism. Sufu-KO-LIGHT fibroblasts, Gli luciferase reporter luminescence. inhibition, % at 5 µM. 0.74% of 340,000 active;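 active = inhibition above about 55%, limit read from the data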;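 also: 0% = DMSO-treated cells and 100% = wells with medium but no cells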
GalR3 antagonist: human GalR3 antagonism; HEK293 GalR3-CNG cAMP membrane potential fluorescence; galR3 body fused to GalR1 C-terminus; inhibition, % at 3 µM; 0.44% of 360,000 active; AID 651719;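 active = inhibition above the screen-wide average plus 3 SD, cut at about 13% in these data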;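 also: forskolin and galanin both at EC90 stimulate the cells; cAMP rise reported by CNG channel membrane potential dye signal; 0% = forskolin plus galanin with DMSO and 100% = forskolin alone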
SMARCA2 act: increases SMARCA2 function in MMTV reporter cells; MG213 cells, MMTV-luciferase reporter, dexamethasone, overnight; activation, % at 9.1 µM; 1% of 370,000 active; in the data active = activation above about 7.8%;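 also: 0% = vehicle wells and 100% = reference activator wells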
FXN GAA850 act: increases GAA850 frataxin promoter reporter activity. activation, % at 6 µM. AID 540364. 0.56% of 360,000 active. HEK293 lucGAA850 FXN promoter luciferase reporter, 24 h; percent of 10 µM SAHA response;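 active = activation above the average of all compounds screened plus 3 SD, cutoff fixed separately per campaign, cut at about 7.5% in these data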;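 also: 0% = DMSO wells and 100% = 10 µM SAHA wells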
COUP-TFII inh: NR2F2 (human) inhibition, primary screen; P24468; HEK293T NGFI-A luciferase reporter, luminescence; inhibition, % at 8.6 µM; 0.7% of 370,000 active; AID 686940;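 active = inhibition above a per-plate cutoff, mean inhibition of test wells between control levels plus 3 SD, cut at about 38% in these data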;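 also: cells cotransfected with COUP-TFII expression vector driving the NGFI-A reporter; 0% = median of COUP-TF2 test wells and 100% = reporter-only cells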
Target sequence (P24468 whole entry, looked up): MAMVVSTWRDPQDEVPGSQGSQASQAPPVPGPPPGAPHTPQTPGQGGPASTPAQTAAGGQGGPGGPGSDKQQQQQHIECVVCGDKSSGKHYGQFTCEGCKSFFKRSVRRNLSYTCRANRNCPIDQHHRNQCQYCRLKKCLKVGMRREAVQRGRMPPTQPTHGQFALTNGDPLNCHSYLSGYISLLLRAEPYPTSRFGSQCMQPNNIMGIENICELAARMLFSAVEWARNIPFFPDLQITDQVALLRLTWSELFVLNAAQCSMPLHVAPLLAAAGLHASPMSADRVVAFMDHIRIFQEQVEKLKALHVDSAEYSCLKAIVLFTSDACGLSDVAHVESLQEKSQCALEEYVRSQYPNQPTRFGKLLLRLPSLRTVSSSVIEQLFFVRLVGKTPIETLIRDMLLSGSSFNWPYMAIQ
Gli-Sufu confirm: confirmation of Gli-SUFU pathway antagonists | inhibition, % at 5 µM | shares compounds with Gli-Sufu antag | 40% of 2,500 active | AID 602428 | Sufu-KO-LIGHT cells, Gli luciferase reporter, luminescence;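 active = mean inhibition at 5 µM reaching about 45%, limit read from the data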;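 also: plate controls were DMSO-treated cells for no effect and wells lacking cells for full effect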
SufuKO cytotox: cytotoxicity counter-screen for Gli-SUFU antagonists; shares compounds with Gli-Sufu antag; Sufu-KO-LIGHT cells cytotoxicity, ATP luminescence; cytotoxicity, % at 5 µM; 32% of 2,500 active;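 active = mean cytotoxicity at 5 µM above about 25%, limit read from the data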;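 also: cells exposed to compound overnight for roughly 16 to 18 hours; plate controls were DMSO wells with cells for no effect and medium without cells for full effect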
Wnt3a cs: Wnt3a reporter inhibition counter-screen; inhibition, % at 6.25 µM; 20% of 2,500 active; AID 651995; shares compounds with Gli-Sufu antag; Wnt-LIGHT cells, Wnt3a-driven luciferase reporter, luminescence;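 active = mean inhibition above about 25%, limit read from the data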
GalR3 conf: GalR3 (human) antagonism, confirmation; shares compounds with GalR3 antagonist; HEK293 GalR3 CNG cAMP biosensor, membrane potential fluorescence; galR3 fused to GalR1 carboxy tail; challenged with forskolin and galanin at EC90; inhibition, % at 3 µM; 59% of 1,600 active; AID 652245;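 active = inhibition above the primary screen's cutoff, the mean inhibition of all screened compounds plus 3 SD, cut at about 13% in these data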;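 also: 0% = forskolin plus galanin and 100% = forskolin alone with DMSO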
CNG parental: counter-screen for GalR3 antagonists: nonspecific agonists in parental HEK-CNG cells | shares compounds with GalR3 antagonist | HEK293-CNG parental cells, cAMP membrane potential fluorescence; normalised: DMSO wells 0%, forskolin wells 100% | activation, % at 3 µM | 10% of 1,600 active; in the data active = activation above about 1.3%
VP16 Luc counter: inhibits VP16 reporter, flagging COUP-TFII antagonist hits | shares compounds with COUP-TFII inh | HEK293 Gal4-VP16 luciferase reporter, luminescence | inhibition, % at 8.5 µM | 25% of 2,500 active | AID 687007; in the data active = inhibition above about 13%
COUP-TFII conf: COUP-TFII (NR2F2) inhibition, confirmation assay; shares compounds with COUP-TFII inh; HEK293 NGFI-A luciferase reporter, luminescence; inhibition, % at 8.5 µM; 45% of 2,500 active;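 active = mean inhibition over three repeats above a set limit taken from the earlier primary screen, cut at about 38% in these data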;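 also: 100% = cells given the luciferase reporter alone without the COUP-TF2 vector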
An asterisk follows results filed as active; . = no result shown.

SMILES	Cardio protect	Gli-Sufu antag	GalR3 antagonist	SMARCA2 act	FXN GAA850 act	COUP-TFII inh	GalR3 conf	CNG parental	others
COc1ccc2c(C)c(CC(=O)N3C[C@H]4C[C@@H](C3)c3cccc(=O)n3C4)c(=O)oc2c1C	4	-4	20*	2	0	8	4	0
CCC(C(=O)N1C[C@H]2C[C@@H](C1)c1cccc(=O)n1C2)c1ccccc1 (stereo partly drawn)	4	-40	-5	1	-1	-3	.	.
CC(C)(C)NCC(O)c1cc(Cl)c(N)c(Cl)c1 (stereo not drawn)	-1	-3	24*	1	2	-31	31*	5.3*
O=C(NCCN1CCC2(CC1)C(=O)NCN2c1ccccc1)c1cccnc1Cl	.	.	-6	-1	.	4	.	.
CC(C)(C)Cc1nnc(NC(=O)COc2ccc(Cl)cc2Cl)o1	.	.	.	.	.	0	.	.
CCCCCN1C(=O)c2cc(OC)ccc2[C@@]2(C(=O)OCC)Cc3cc(Cl)ccc3[C@@H]12	.	.	36*	-7	.	36	52*	2.6*
COC(=O)C1=C(c2ccc(OC)c(OC)c2)C[C@@H]2CC[C@H]1N2C(=O)NCCOc1ccc(OC)cc1	-2	-33	-6	0	-2	8	.	.
C=CCn1c(O)c(C(CC)=Nc2cccc(C(=O)O)c2)c(=O)[nH]c1=O	-6	-1	15*	-1	0	-10	5	0
C=C1C(=O)OC2CC3(C)OC3CCC(C)=CC(OC(C)=O)C12 (stereo not drawn)	-19	13	-3	7	-4	-29	.	.
CCc1ccc(CN2CCN(Cc3ccc(SC)cc3)CC2)cc1	-13	19	50*	-5	0	28	60*	1.4*
CC(C)(C)c1cc(C=C(C#N)C#N)cc(C(C)(C)C)c1O	-44	88*	27*	-9	-11	2	18*	15*
CCCCCC[N+](=O)[O-]	5	-10	1	3	0	9	.	.
CCC(=NCCC(c1ccccc1)c1ccccc1)c1c(O)[nH]c(=O)[nH]c1=O	22	-1	26*	-1	3	-1	38*	0
COc1ccc(C[C@H]2NC[C@H](O)[C@H]2OC(C)=O)cc1	16	87*	1	-12	-14	89*	.	.	Gli-Sufu confirm=92*;SufuKO cytotox=75*;Wnt3a cs=104*;VP16 Luc counter=20*;COUP-TFII conf=83*
CC(=O)c1cn(CCCOc2ccccc2)c2ccccc12	-16	50	-3	-6	-1	45*	.	.	Gli-Sufu confirm=19;SufuKO cytotox=7;Wnt3a cs=-8;VP16 Luc counter=-7;COUP-TFII conf=10
CCC(C)c1cnc(CC(C)C)c(=O)n1O (stereo not drawn)	3	.	-1	4	1	-7	.	.
C[C@]12CCC(=O)C[C@H]1CC[C@@H]1[C@@H]2CC[C@]2(C)C(=O)CC[C@@H]12	6	5	-3	-1	2	1	.	.
CCCCNS(=O)(=O)c1ccc(OCC(=O)N2CCN(Cc3ccc4c(c3)OCO4)CC2)cc1	-8	46	14*	-2	-2	35	17*	0

Screens as filed in PubChem BioAssay.
